Assay outcomes (PubChem BioAssay)
LYPLA1 inh: LYPLA1 inhibitors, primary screen, counter-screen for PME1 inhibitor project, biochemical, fluorescence polarization, FP-Rh probe ABPP; inhibition, % at 5.9 µM; recombinant LYPLA1; Acyl-protein thioesterase 1 (Homo sapiens), O75608; actives 0.16% (n = 320,000);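 active = inhibition above the mean of all tested compounds plus 3 SD, set per campaign, cut at about 14% in these data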;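 note: inhibitors block serine hydrolase probe labeling of LYPLA1 so polarization falls; 0% = enzyme with DMSO and 100% = wells lacking LYPLA1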
LYPLA2 counter: LYPLA2 inhibitors, primary screen, counter-screen for PME1 inhibitor project, biochemical, fluorescence polarization, FP-Rh probe ABPP. recombinant LYPLA2. inhibition, % at 5.9 µM. actives 0.38% (n = 320,000). Acyl-protein thioesterase 2 (Homo sapiens), O95372;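 active = inhibition above the screen-wide mean plus 3 SD, limit set per campaign, cut at about 26% in these data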;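 note: 0% = LYPLA2 with DMSO and 100% = wells lacking LYPLA2 enzyme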
Rin1 Abl inh: inhibitors of Rin1-Abl protein binding, primary screen, biochemical, TR-FRET | Tyrosine-protein kinase ABL1 (Homo sapiens) + Ras and Rab interactor 1 (Homo sapiens), … | inhibition, % at 7.35 µM | actives 0.4% (n = 360,000) | AID 588664, 2011; in the data active = inhibition above about 5%, passing the limit was not always enough
Hck Nef HTS: inhibitors of Nef-activated human Hck kinase, primary screen, biochemical, Z-Lyte FRET, 384-well, Hck-YEEI; AID 463187, 2010; actives 0.68% (n = 220,000); Recombinant Hck-YEEI plus Nef, Z-Lyte FRET kinase assay; inhibition, % at 20 µM; Tyrosine-protein kinase HCK (Homo sapiens), P08631;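 active = Hck-Nef kinase inhibition above about 50%, limit read from the data; inactive = inhibition below that limit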;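 note: 0% = DMSO with Hck plus Nef and 100% = Hck alone without Nef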
p97 ATPase inh: inhibitors of human p97 ATPase, primary screen, biochemical. Transitional endoplasmic reticulum ATPase (Homo sapiens), P55072. recombinant p97 ATPase, Kinase-Glo ATP luminescence, 3 h. inhibition, % at 8 µM. actives 0.42% (n = 220,000); in the data active = inhibition above about 15%;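 note: 0% = DMSO vehicle and 100% = wells lacking enzyme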
Target sequence (P55072 whole entry, looked up): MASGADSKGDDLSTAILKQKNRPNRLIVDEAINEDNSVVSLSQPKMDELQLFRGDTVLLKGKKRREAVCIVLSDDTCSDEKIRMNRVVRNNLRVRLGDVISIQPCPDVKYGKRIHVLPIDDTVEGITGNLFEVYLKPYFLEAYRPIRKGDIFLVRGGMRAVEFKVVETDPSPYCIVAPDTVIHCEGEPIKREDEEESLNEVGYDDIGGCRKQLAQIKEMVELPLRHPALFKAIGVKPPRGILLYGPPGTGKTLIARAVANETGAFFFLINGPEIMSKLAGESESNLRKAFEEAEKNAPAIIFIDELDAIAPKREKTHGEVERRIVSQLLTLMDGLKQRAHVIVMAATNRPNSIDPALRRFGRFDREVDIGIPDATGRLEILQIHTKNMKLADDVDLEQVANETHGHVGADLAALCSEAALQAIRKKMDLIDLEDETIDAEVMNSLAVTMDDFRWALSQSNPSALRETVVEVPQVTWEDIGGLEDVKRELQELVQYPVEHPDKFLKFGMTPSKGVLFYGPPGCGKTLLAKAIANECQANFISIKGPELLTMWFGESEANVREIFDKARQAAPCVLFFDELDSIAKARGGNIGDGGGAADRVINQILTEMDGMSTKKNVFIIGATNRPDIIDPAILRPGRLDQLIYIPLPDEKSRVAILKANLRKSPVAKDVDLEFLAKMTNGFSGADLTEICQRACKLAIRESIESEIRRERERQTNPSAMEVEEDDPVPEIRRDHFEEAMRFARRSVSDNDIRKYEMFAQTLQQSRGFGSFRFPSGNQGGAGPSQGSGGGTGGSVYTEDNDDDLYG
PREPL inh: PREPL enzyme inhibitors, primary screen, biochemical, fluorescence polarization; actives 0.68% (n = 320,000); AID 2751, 2010; recombinant PREPL, fluorescence polarization activity-based probe; Prolyl endopeptidase-like (Homo sapiens), Q4J6C6; inhibition, % at 5.96 µM;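 note: 0% = enzyme with DMSO and 100% = wells lacking enzyme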
PREPL inh cf: human PREPL enzyme inhibitors, confirmation, biochemical, fluorescence polarization. shares compounds with PREPL inh. recombinant PREPL, fluorescence polarization activity probe. inhibition, % at 5.96 µM. actives 67% (n = 2,000). AID 2803, 2010;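 note: 0% = protein with DMSO and 100% = wells lacking protein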
The depositor's hits bear a star; / = no result shown. Most compounds without a hit are left out; they make up all but 1.7% or so of the library. Cut-off read from the data, not from the text of the source, unless noted: active = inhibition above about 43%; inactive = the rest.

SMILES	LYPLA1 inh	LYPLA2 counter	Rin1 Abl inh	Hck Nef HTS	p97 ATPase inh	PREPL inh	PREPL inh cf
O=C(O)c1ccc2nc(-c3ccccc3)sc2c1	4.2	-0.8	-2.5	3.3	5.4	14.6	/
CCOC(=O)C1=CN(Cc2cccc(-c3ccc(Cl)nc3)c2)S(=O)(=O)N(C)C1C (stereo not given)	/	/	-3.3	/	/	/	/
O=C(O)CCC(=O)c1ccc2sc3ccccc3c2c1	/	/	-1.8	/	/	/	/
CSc1cccc(CN2CCC(Oc3cccc(C(=O)N4CCCC4)c3)CC2)c1	1.8	9.0	0.2	/	/	19.5	/
O=C(CCc1ccc(S(=O)(=O)N2CCOCC2)cc1)N/N=C/c1ccc(F)cc1F	0.5	3.6	3.0	18.8	-2.8	10.2	/
Cc1ccccc1OCCC(=O)Nc1ccc(N2CCOCC2)cc1N1CCOCC1	5.2	2.6	0.6	/	/	43.3*	43.0
CCOc1ccc(C(=O)N/N=C/c2ccc(-c3ccc(S(=O)(=O)Nc4ncccn4)cc3)o2)cc1	-7.9	-7.4	-0.7	15.8	4.3	22.8	/
COc1ccc(C)cc1N(CC(=O)NCCSCc1ccco1)S(=O)(=O)c1ccc(C)cc1	-3.4	-11.2	-0.2	/	/	-15.3	/
COC(=O)C1CCN(CC(=O)Nc2ccc3c(c2)OCCO3)CC1	/	/	-0.3	/	/	9.1	/
Cn1c(SCc2ccc(Br)cc2)nc2c(c1=O)SCC2	-2.9	18.8	-2.7	-6.1	3.3	47.4*	42.4
CN(C)C(=O)CCc1ccc2c3c([nH]c2c1)[C@]1(CCC2CCCC2)[C@@H](C(=O)N2CCOCC2)C[C@H](CC(=O)NCCc2ccccn2)C(=O)N1CC3	/	/	0.2	/	/	/	/
COc1ccc(CNC(=O)Cc2c(C(=O)O)[nH]c3ccccc23)c(OC)c1	4.8	3.0	0.5	/	/	125.6*	2.6
COc1cc2c(C#N)c(N3CCN(c4ccccc4OC)CC3)nc(N)c2c(N)n1	3.0	8.6	-3.9	5.8	7.0	48.9*	45.5*
CCN(CC)CCNc1ccc(CO)c2sc3ccccc3c(=O)c12	-2.1	-7.2	-22.8	1.3	0.3	44.6*	57.6*
CCC(=O)Nc1ccc(NC(=O)CSc2nnc(-c3ccco3)n2CC)cc1	-2.0	1.3	2.9	/	/	-7.2	/
O=C(NCCNc1ccc2ccccc2c1)c1cccn2c(=O)c3sccc3nc12	0.1	-3.3	/	32.2	3.1	50.7*	41.2
C[N+](C)(C)c1ccc(/C=N/Nc2nc(Cl)c(C#N)c(Cl)c2Cl)cc1	-5.6	2.5	-3.1	1.9	10.8	55.9*	19.9
COc1ccccc1N1CCN(C(=O)c2cc3c(s2)CCC3)CC1	-2.8	-0.2	4.1	-2.1	-1.9	11.6	/
CC(=O)Nc1ccc(S(=O)(=O)NC2=C(N3CCN(c4ccc(F)cc4)CC3)C(=O)c3ccccc3C2=O)cc1	0.6	8.3	1.9	-2.8	2.3	58.6*	73.5*
COc1ccccc1CNc1ncnc2cc(OC)c(OC)cc12	-2.5	-0.6	0.0	46.6	1.4	2.6	/
CCOc1ccc(C2CC(c3ccccc3C)n3nc(N)nc3N2)cc1 (stereo not given)	1.4	1.0	4.1	24.9	1.6	42.5	/
CCN(CC(=O)Nc1c(F)cccc1F)C(=O)c1nn(C)c(=O)c2ccccc12	-1.3	3.2	1.1	/	/	6.0	/
COc1ccc(C2c3ccc4ccccc4c3Oc3ncn(CCCN(C)C)c(=N)c32)cc1 (stereo not given)	-6.1	-7.3	0.6	/	/	44.7*	42.1
CC(C)[C@@H]1CN=C(N)N1C[C@@H]1CCCN1C[C@H](C)N1C[C@@H](Cc2ccccc2)N(CCc2ccc(Cl)c(Cl)c2)C1=N	/	/	-1.6	/	/	63.1*	61.2*
O=C1N[C@@H](Cc2ccccc2)COC(=O)[C@@H](Cc2ccc(F)cc2)CC/C=C/C[C@@H]1CC(=O)N(CCO)Cc1ccccc1	/	/	-1.1	/	/	44.0*	43.3*
SMILES	LYPLA1 inh	LYPLA2 counter	Rin1 Abl inh	Hck Nef HTS	p97 ATPase inh	PREPL inh	PREPL inh cf
CCOc1ccc(-c2c(=O)n(OCc3ccccn3)c3ccccc3[n+]2[O-])cc1	0.8	24.1	-2.6	0.7	-9.4	68.0*	50.3*
COc1cc2c(C#N)c(N3CCN(C)CC3)nc(N)c2c(N)n1	-2.8	1.7	-0.6	0.6	4.7	45.4*	33.8
O=C(Nc1cc(NC(=O)c2ccccc2F)ccc1Cl)c1ccccc1	-4.2	-2.2	0.8	/	/	-5.1	/
COC(=O)c1ccc(-c2ccc(C(c3c(C)[nH][nH]c3=O)c3c(C)[nH][nH]c3=O)o2)cc1	-0.1	6.5	6.9	27.5	10.8	5.7	/
CC(CO)Nc1nc(SCc2ccccc2)nc2sc3c(c12)CCC3 (stereo not given)	-7.4	-4.7	0.9	2.6	-3.4	43.7*	41.4
O=C(O)CC1(c2ccc(F)cc2)C2CC3CC(C2)CC1C3 (stereo not given)	-6.2	2.6	0.6	/	/	12.9	/
OC(CNC1CCCC1)COCCOc1ccc(Br)cc1 (stereo not given)	3.1	-0.3	-1.1	30.5	1.5	46.3*	34.6
CCCCn1c(N)c(N(CCC(C)C)C(=O)c2c(C)noc2C)c(=O)[nH]c1=O	-0.8	-4.3	-1.9	/	/	2.2	/
CCN1C(=O)CC(c2ccccc2)N(C2CCCC2)c2nc(Nc3ccc(C(=O)NC4CCN(C)CC4)cc3OC)ncc21 (stereo not given)	/	/	10.4*	/	/	47.5*	50.3*
C[C@@H]1CN([C@@H](C)CO)C(=O)CCCn2nncc2CO[C@H]1CN(C)C(=O)Nc1ccc2c(c1)OCO2	/	/	0.7	/	/	/	/
O=C1N[C@@H](c2ccccc2)COC(=O)[C@@H](Cc2ccc(F)cc2)C/C=C\C[C@@H]1CC(=O)N(CCO)Cc1ccccc1	/	/	-1.5	/	/	51.6*	40.7
CCC(CC)COC(=O)C1=C(C)NC(=O)NC1c1ccc(N(C)C)cc1 (stereo not given)	1.4	3.3	0.2	/	/	-4.4	/
CCOC(=O)C1CCCN(C(=O)C2COc3ccccc3O2)C1 (stereo not given)	/	/	0.9	/	/	/	/
O=C(NC(=S)Nc1ccc(-c2ccc(CO)o2)cc1)c1cccs1	-31.0	-58.4	3.2	31.4	2.7	-5.1	/
CC(NC(=O)CN1CCN(CC(=O)Nc2ccccc2Cl)CC1)c1ccc(Br)cc1 (stereo not given)	-0.3	6.0	-0.9	/	/	1.0	/
COc1ccc(Cl)c(N2CCN(CCCNC(=O)Nc3ccc(C)cc3)CC2)c1	0.6	0.9	-1.1	-0.1	-10.4	47.1*	40.4
COc1ccccc1OCCn1cc(/C=N/NC(=O)c2ccncc2)c2ccccc21	-3.5	-12.2	-2.5	5.1	-3.8	11.4	/
CCC(CO)Oc1cc(NCc2ccc(F)cc2)c2ncn(C(C)C)c2c1 (stereo not given)	/	/	-1.8	/	/	49.9*	13.6
